{
  "source": "PubChem BioAssay (Tox21)",
  "note": "Results filed as inconclusive are left out. Unmarked numbers belong to inactive results. Active and inactive are the calls of the source. Calls come from the whole dose curve; as a rule, active = well fitted inhibition curve with a large enough effect in the signal ratio in the repeat runs (not every such curve was filed as active); inconclusive = weak or mixed curves; inactive = flat fitted curve, though single readings scatter; the % refers to the signal ratio. % is set by controls: 0 for no effect and ±100 for the full control effect; potency is the fitted concentration of half-maximal effect.",
  "data": [
    {"target": "Progesterone receptor (Homo sapiens) (UniProt P06401)", "sequence (P06401 whole entry, looked up)": "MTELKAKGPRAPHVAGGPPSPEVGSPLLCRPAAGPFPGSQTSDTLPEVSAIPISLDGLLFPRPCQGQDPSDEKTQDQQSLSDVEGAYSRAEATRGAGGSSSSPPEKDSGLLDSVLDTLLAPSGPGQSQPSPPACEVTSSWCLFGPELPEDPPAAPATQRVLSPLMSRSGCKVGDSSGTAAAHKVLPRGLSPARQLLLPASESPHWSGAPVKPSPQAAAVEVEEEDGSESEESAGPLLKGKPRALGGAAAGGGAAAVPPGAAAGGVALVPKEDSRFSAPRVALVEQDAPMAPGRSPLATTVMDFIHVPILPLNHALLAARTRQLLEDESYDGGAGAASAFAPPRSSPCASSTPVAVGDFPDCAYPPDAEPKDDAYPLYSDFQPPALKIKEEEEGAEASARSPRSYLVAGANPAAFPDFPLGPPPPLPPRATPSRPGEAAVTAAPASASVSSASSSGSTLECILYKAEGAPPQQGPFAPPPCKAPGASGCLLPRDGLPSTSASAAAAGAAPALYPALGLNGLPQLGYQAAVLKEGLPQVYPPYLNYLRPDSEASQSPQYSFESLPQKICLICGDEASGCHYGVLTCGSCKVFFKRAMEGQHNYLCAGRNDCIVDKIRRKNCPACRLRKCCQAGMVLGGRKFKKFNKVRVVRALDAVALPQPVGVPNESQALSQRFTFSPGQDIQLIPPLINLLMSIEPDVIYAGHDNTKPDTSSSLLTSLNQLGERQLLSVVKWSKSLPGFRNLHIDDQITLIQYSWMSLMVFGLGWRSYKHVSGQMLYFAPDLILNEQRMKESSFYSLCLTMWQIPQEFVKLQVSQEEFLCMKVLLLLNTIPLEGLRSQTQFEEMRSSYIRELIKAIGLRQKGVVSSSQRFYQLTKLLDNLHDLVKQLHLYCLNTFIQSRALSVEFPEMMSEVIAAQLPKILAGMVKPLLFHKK", "assay": "qHTS assay to identify small molecule antagonists of the progesterone receptor (PR) signaling pathway (AID 1346795)", "details": "PR-UAS-bla HEK293T, beta-lactamase FRET ratio, 16 h; series mostly up to 92.4 µM; activity change, negative = inhibition: at the top concentration", "from_the_text": "National Center for Advancing Translational Sciences [NCATS]\nNIH Chemical Genomics Center [NCGC]\nU.S. Environmental Protection Agency [EPA]\nNational Institutes of Environmental Health Sciences [NIEHS]\nNational Toxicology Program [NTP]\nU.S. Food and Drug Administration [FDA]\nProgesterone receptor (PR), a nuclear hormone receptor, plays an important role in development, metabolic homeostasis and reproduction. […] Endocrine disrupting chemicals (EDCs) and their interactions with steroid hormone receptors like PR causes disruption of normal endocrine function. To identify the compounds that inhibit PR signaling, a PR-UAS-bla GripTite cell line i.e. PR-UAS-bla HEK293T (Invitrogen, Carlsbad, CA, USA) containing a beta-lactamase reporter gene under the control of an Upstream Activator Sequence (UAS) was used to screen Tox21 10K compound library.\nTox21 Assay Protocol Summary:\nPR-UAS-bla HEK293T cells were dispensed at 3,000 cells/4 uL of assay medium containing 2% charcoal stripped FBS per well into black wall/clear-bottom 1536-well plates using a Multidrop Combi (ThermoFisher Scientific, Waltham, MA) dispenser. After the assay plates were incubated at a 37C and 5% CO2 for 6 hr, 23 nL of compounds dissolved in DMSO, positive controls or DMSO only was transferred to the assay plate by a Pintool station (Kalypsys, San Diego, CA), followed by addition of 1 uL (1nM as final concentration) of Promegestone (R5020) in assay medium using a BioRAPTR FRD (Flying Reagent Dispenser, Aurora Discovery, San Diego, CA). The plates were incubated at 37C and 5% CO2 for 16 hr. Then 1 uL of LiveBLAzer B/G FRET substrate was added using a FRD. After the plates were incubated at room temperature for 2 hours, fluorescence intensity was measured by an Envision plate reader (PerkinElmer, Shelton, CT).", "values": [
      {"smiles": "CCN(CC)CCNC(=O)c1ccc(NC(C)=O)cc1", "activity change, negative = inhibition": "6.83% [at 42.5 µM]"},
      {"smiles": "O=[N+]([O-])c1cccc(S(=O)(=O)NCCNS(=O)(=O)c2cccc([N+](=O)[O-])c2)c1", "activity change, negative = inhibition": "-28.8% [at 42.5 µM]"},
      {"smiles": "CC(CCc1ccc2c(c1)OCO2)NN", "note": "(stereo not given)", "activity change, negative = inhibition": "-1.82% [at 42.5 µM]"},
      {"smiles": "CC(=O)N(c1onc(C)c1C)S(=O)(=O)c1ccc(N)cc1", "activity change, negative = inhibition": "12.2% [at 42.5 µM]"},
      {"smiles": "C=CC(C)=CCC=C(C)C", "activity change, negative = inhibition": "15.1%"},
      {"smiles": "O=C(N[C@@H](c1ccccc1)[C@@H]1CCCCN1)c1cccc(C(F)(F)F)c1Cl", "Potency": "34.4 µM (active)"},
      {"smiles": "O=C(O)c1snc(Cl)c1Cl", "activity change, negative = inhibition": "4.21%"},
      {"smiles": "COCCOC", "activity change, negative = inhibition": "-26.1%"},
      {"smiles": "Cc1nc2ccccn2c(=O)c1CCN1CCC(C(=O)c2ccc(F)cc2)CC1", "activity change, negative = inhibition": "5.2% [at 42.5 µM]"},
      {"smiles": "O=S(=O)(c1ccccc1)c1ccc(Cl)cc1", "Potency": "24.3 µM (active)"},
      {"smiles": "CCCCCCCCCCCCCCCCBr", "activity change, negative = inhibition": "-0.513% [at 18.9 µM]"},
      {"smiles": "COc1ccc(CCC(=O)c2c(O)cc(O[C@@H]3O[C@H](CO)[C@@H](O)[C@H](O)[C@H]3O[C@@H]3O[C@@H](C)[C@H](O)[C@@H](O)[C@H]3O)cc2O)cc1O", "activity change, negative = inhibition": "0.681%"},
      {"smiles": "O=C(O)c1cccc(O)c1", "activity change, negative = inhibition": "-6.99%"},
      {"smiles": "O=C(/C=C/c1ccccc1)OCCCc1ccccc1", "activity change, negative = inhibition": "-11.9%"},
      {"smiles": "Nc1c(I)cc(I)c(C(=O)N(CCC(=O)O)c2ccccc2)c1I", "activity change, negative = inhibition": "-22.1% [at 42.5 µM]"},
      {"smiles": "CC(C)C(=O)O", "activity change, negative = inhibition": "9.5%"},
      {"smiles": "CC(=O)Oc1ccc(C(=C2CCCCC2)c2ccc(OC(C)=O)cc2)cc1", "Potency": "13.3 µM (active)"},
      {"smiles": "CC#N", "activity change, negative = inhibition": "3.79%"},
      {"smiles": "CCC(C)(O)CCC=C(C)C", "note": "(stereo not given)", "activity change, negative = inhibition": "9.89%"},
      {"smiles": "COC(=O)c1cc(Cl)ccc1NS(=O)(=O)C(F)(F)F", "activity change, negative = inhibition": "11.8% [at 42.5 µM]"},
      {"smiles": "O=C(CCC1CCN(Cc2ccccc2)CC1)c1ccc2c(c1)NCCCC2", "activity change, negative = inhibition": "-18.2% [at 42.5 µM]"},
      {"smiles": "Nc1nc(Cl)nc2c1ncn2[C@@H]1O[C@H](CO)[C@@H](O)[C@@H]1F", "activity change, negative = inhibition": "7.72% [at 42.5 µM]"},
      {"smiles": "O=C(NCCCN1CCOCC1)c1ccc(Cl)cc1", "activity change, negative = inhibition": "2.35% [at 42.5 µM]"},
      {"smiles": "CCCCCCOC(=O)CCCCCCCC(=O)OCCCCCC", "activity change, negative = inhibition": "-5.79%"},
      {"smiles": "Nc1ccc(S(=O)(=O)O)cc1", "activity change, negative = inhibition": "1.72%"},
      {"smiles": "CCn1nc(C)c2c1C(=O)NCC(c1ccc(O)cc1)=N2", "activity change, negative = inhibition": "-20.8%"},
      {"smiles": "c1ccc(COCc2ccccc2)cc1", "activity change, negative = inhibition": "4.57%"},
      {"smiles": "Nc1ccc(S(=O)(=O)O)c(N)c1", "activity change, negative = inhibition": "13.2%"},
      {"smiles": "NC(=O)Nc1ccc(Cl)cc1", "activity change, negative = inhibition": "-2.22%"},
      {"smiles": "O=C(O)c1ccccc1NCCc1ccccc1", "activity change, negative = inhibition": "-21.7% [at 42.5 µM]"},
      {"smiles": "O=C1OCCN1/N=C/c1ccc([N+](=O)[O-])o1", "activity change, negative = inhibition": "10.5% [at 42.5 µM]"},
      {"smiles": "CC(C)CCCC(=O)O", "activity change, negative = inhibition": "8.01%"},
      {"smiles": "CCCCCC=CCC=CCCCCCCCC(=O)OCC", "activity change, negative = inhibition": "3.03% [at 42.5 µM]"},
      {"smiles": "C[N+]1(C)CCC(=C(c2ccccc2)c2ccccc2)CC1", "activity change, negative = inhibition": "4.82% [at 42.5 µM]"},
      {"smiles": "CCCCC(=O)O[C@]1(C(=O)CO)CC[C@H]2[C@@H]3CCC4=CC(=O)CC[C@]4(C)[C@H]3[C@@H](O)C[C@@]21C", "activity change, negative = inhibition": "2.68% [at 42.5 µM]"},
      {"smiles": "Cc1c(C(=O)NN2CCCCC2)nn(-c2ccc(Cl)cc2Cl)c1-c1ccc(Cl)cc1", "Potency": "11.9 µM (active)"},
      {"smiles": "Cc1oncc1C(=O)Nc1ccc(C(F)(F)F)cc1", "Potency": "61.1 µM (active)"},
      {"smiles": "OC/C(Br)=C(\\Br)CO", "activity change, negative = inhibition": "10.3%"},
      {"smiles": "C=CCOC(=O)/C=C\\C(=O)OCC=C", "activity change, negative = inhibition": "1.89%"},
      {"smiles": "COc1cc2c(N3CCN(C(=O)Nc4ccc(OC(C)C)cc4)CC3)ncnc2cc1OCCCN1CCCCC1", "activity change, negative = inhibition": "0.538% [at 42.5 µM]"}
    ]}
  ]
}
